Sampled rows, rich in hits. Any-hit rate of the full collection: about 4.8%.
DAX1 inh-1: NR0B1 (DAX1) inhibition; P51843; HEK293 Gal4-DAX1 luciferase reporter, luminescence; actives 0.99% (n = 340,000); inhibition, % at 6.75 µM;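 active means inhibition above the mean over all tested compounds plus 3 SD, cut at about 4.2% in these data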;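 further: 0% = DAX1-transfected cells with DMSO and 100% = empty-vector control cells with DMSO; inhibition shows as a rise in luminescence from relieved DAX1 repression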
Target sequence (P51843 207-470 limits assumed): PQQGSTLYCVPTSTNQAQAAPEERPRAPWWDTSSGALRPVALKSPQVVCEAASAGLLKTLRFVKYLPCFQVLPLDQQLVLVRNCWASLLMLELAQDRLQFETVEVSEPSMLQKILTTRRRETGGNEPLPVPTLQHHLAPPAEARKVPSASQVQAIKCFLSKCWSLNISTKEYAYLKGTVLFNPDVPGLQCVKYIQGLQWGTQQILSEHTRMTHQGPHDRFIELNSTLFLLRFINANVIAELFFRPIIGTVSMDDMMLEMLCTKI
SMARCA2 act: SMARCA2 function activation, primary screen | MG213 cells, MMTV-luciferase reporter, dexamethasone, overnight | activation, % at 9.1 µM | actives 1% (n = 370,000) | AID 652017; in the data active means activation above about 7.8%;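 further: 0% = vehicle wells and 100% = reference activator wells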
hcDAF12 agonist: activates DAF-12 receptor from parasite H. contortus | HEK293 hcDAF-12 lit1-tk-luc reporter, luminescence; 0% DMSO, 100% Δ7-dafachronic acid | activation, % at 6.8 µM | actives 1.4% (n = 370,000) | AID 652067;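 active means activation above the mean of all tested compounds plus 3 SD, cut at about 5.5% in these data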;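 further: 100% = response to 3 µM Δ7-dafachronic acid high control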
DAX1 inh-2: inhibitors of DAX1 repression of SF-1 activated StAR promoter; HEK293T StAR-luciferase reporter, SF-1/DAX-1 repression relief; inhibition, % at 6.8 µM; actives 1.1% (n = 370,000);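 active means inhibition above the mean over all tested compounds plus 3 SD, cut at about 3.6% in these data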;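 further: 0% = DAX-1 cells with DMSO and 100% = cells lacking DAX-1 with DMSO; higher inhibition means more luminescence from relief of DAX-1 repression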
ssDAF12 agonist: activators of S. stercoralis DAF-12 nuclear receptor; HEK293 ssDAF-12/GRIP1 lit1-tk-luc reporter, luminescence; % of 3 µM dafachronic acid response; activation, % at 6.8 µM; actives 1% (n = 370,000); AID 652126;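 active means activation above the mean over all tested compounds plus 3 SD, cut at about 0.9% in these data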;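 further: 0% = DMSO-only wells and 100% = 3 µM delta7-dafachronic acid wells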
hgDAF12 agonist: agonists of H. glycines DAF-12 nuclear receptor. HEK293 GAL4-hgDAF12 UAS-luciferase reporter, agonist luminescence; normalized to butyrate control. activation, % at 6.8 µM. actives 1.8% (n = 370,000). AID 687014;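 active means activation above a cutoff set at the mean of all screened compounds plus 3 SD, cut at about 10% in these data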;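 further: 0% = DMSO wells and 100% = sodium butyrate wells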
An asterisk follows results filed as active; / = no result shown.

SMILES	DAX1 inh-1	SMARCA2 act	hcDAF12 agonist	DAX1 inh-2	ssDAF12 agonist	hgDAF12 agonist
Cc1ccc(CNC(=O)c2cc3c(-c4ccc(Cl)cc4)nn(C)c3s2)o1	1.2	-2.8	5.1	0.4	1.6*	0.2
CC(c1ccc(F)cc1)n1cc(C(=O)NCCN(C)C)nn1 (stereo not given)	5.5*	1.6	-0.8	0.3	-0.7	-0.2
O=C(COC(=O)c1cc2ccccc2cc1O)Nc1cccnc1Cl	0.4	-3.1	4.2	-0.3	1.0*	1.5
O=c1[nH]c(/C=C/c2ccccc2F)nc2ccccc12	0.2	1.4	5.1	0.1	0.2	11.3*
C/C(CC(=O)Nc1ccc(Br)cc1)=N\NC(=O)c1cccc(O)c1	5.7*	0.3	-0.3	0.6	-1.1	0.5
CCOC(=O)c1cc(C#N)c(SCC(=O)O)[nH]c1=O	0.2	-2.9	0.8	0.8	-1.7	0.9
Cc1ccc(NC(=O)N2CCC(c3nc4ccc(Cl)cc4[nH]3)CC2)cc1F	/	-4.4	-3.5	-1.4	-1.9	3.0
O=C(Nc1nc2ccc([N+](=O)[O-])cc2s1)c1ccco1	/	5.2	1.6	4.2*	-0.5	7.8
Cc1ccc2nc(-c3cccc(S(=O)(=O)N(C)C)c3)cn2c1	0.2	6.4	2.4	1.2	-0.2	10.6*
CC(COc1cccc(C(F)(F)F)c1)CN1CCC(C(O)(c2ccccc2)c2ccccc2)CC1 (stereo not given)	/	-2.2	-0.9	0.1	-0.7	-2.6
COCCOC(=O)C1=C(C)NC(C)=C(C(=O)OCCOC)C1/C=C/c1ccccc1OC	1.4	-0.7	-1.0	-0.4	-2.1	-4.5
O=C(NC(=S)N1CCCc2ccccc21)c1ccc(Br)cc1	0.4	3.1	5.9*	0.0	-1.0	3.4
COc1cc(OC)cc(C(=O)N=c2sc3ccccc3n2C)c1	0.5	5.3	2.4	1.7	-0.2	11.5*
CCc1nnc(NS(=O)(=O)c2ccc(N)cc2)s1	0.9	-3.9	-0.7	1.6	-0.5	2.0
COc1cccc(-c2noc(C3CCCN(C(=O)CC(C)(C)C)C3)n2)c1 (stereo not given)	0.7	0.7	2.5	0.8	-1.6	8.9
C[C@@H]1CCCCO[C@@H](CN(C)C(=O)Nc2ccc3c(c2)OCO3)[C@@H](C)CN([C@H](C)CO)C(=O)c2cc(N(C)C)ccc2O1	4.3*	-4.4	-0.4	-0.4	-1.2	0.4
O=C(NCC(c1ccccc1)c1ccccc1)[C@H](Cc1ccccc1)NC1(C(=O)NC2CCCCC2)CCOCC1	/	/	0.8	/	-1.4	-0.4
O=C(Nc1nc2ccc([N+](=O)[O-])cc2s1)C1CCCO1 (stereo not given)	5.4*	7.1	2.1	0.7	-0.2	6.3
COCC1CCN(C(=O)c2ccc(OC)c(OC3CCN(C(C)C)CC3)c2)CC1	0.6	-0.2	-1.5	-0.7	-0.6	0.7
O=C(O)c1cccc(-c2csc(C(O)c3ccc(F)cc3)n2)c1 (stereo not given)	/	1.4	1.6	4.2*	-0.1	6.2
O=C(Nc1ccc(NC(=O)c2ccc(Cl)cc2Cl)cc1)c1ccc2c(c1)OCO2	-1.6	3.3	0.7	0.0	-1.0	0.4
O=C(Cc1c[nH]c2ccccc12)Nc1nc2ccccc2[nH]1	1.6	3.2	3.2	1.1	1.9*	6.0
COc1ccc(-c2ccc3sc4ccccc4c(=O)c3c2)cn1	2.1	7.2	1.9	0.6	-0.6	10.5*
C/C(=N\NC(=S)NC1CCCCC1)c1ccc(Cl)c(Cl)c1	25.0*	-1.3	-1.1	0.3	-1.6	-1.5
NC(=O)CSc1nnc(-c2cccs2)n1Cc1ccco1	5.5*	-7.9	-0.5	0.0	-1.8	-0.6
SMILES	DAX1 inh-1	SMARCA2 act	hcDAF12 agonist	DAX1 inh-2	ssDAF12 agonist	hgDAF12 agonist
CC(C)Nc1nc(Cl)nc(N(C#N)CN2C(=O)c3ccccc3C2=O)n1	-1.5	14.4*	2.6	-0.8	-0.9	0.3
C=CCN(CC#CC(=C)C)CC1CC1	/	-1.7	-2.3	-1.3	-0.4	3.0
CC(OP(=O)(O)C(NC(=O)[C@H](Cc1ccc(O)cc1)NC(=O)OC(C)(C)C)C(C)C)C(=O)O (stereo not given in full)	/	/	0.0	/	-1.6	0.0
O=S1(=O)c2c(cccc2N2CCSCC2)Oc2ccccc2CN1Cc1cn(Cc2ccc(C(F)(F)F)cc2)nn1	/	-3.1	-1.4	-1.7	-0.5	-0.9
O=C(/C=C/c1ccc(F)cc1)NCCC1=CCCCC1	-0.1	1.3	2.2	1.0	-0.6	9.2
CC(C)(C)c1ccc(S(=O)(=O)N2CCCC(C(=O)NCc3cccs3)C2)cc1 (stereo not given)	/	-1.9	-1.2	-0.8	-1.7	3.2
CC1=NN(C(=O)c2ccco2)C(O)(c2ccccc2)C1 (stereo not given)	6.3*	1.4	3.3	0.6	1.0*	10.9*
N#CC1=C(N)Oc2c(oc(CO)cc2=O)C1c1ccsc1 (stereo not given)	-1.1	-2.3	0.2	-0.5	-0.2	0.3
